The panel holds about 83,000 compounds, 20% with a hit somewhere; the sample as a whole holds those more often.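 Treatment: one concentration, 48 hours, 96-well format. Scoring: percent growth, with anything below 10 considered active.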 A number with no mark means an inactive call. Calls of active or inactive are those of the source.

The subject of this experiment is HL-60(TB) leukemia. Description: NCI-60 one-dose screen, 48 h (100 = growth as untreated, 0 = no growth, -100 = all killed). The settings on record: 10 µM unless noted.
As for `CC(C)(C)c1ccc(S(=O)(=O)Oc2ccc(NC(=O)C3CCCCC3)cc2)cc1`, the growth is 59.3%.
For `Cc1sc2nc(NCc3ccccc3)[nH]c(=O)c2c1C` the value was 22.4%.
Regarding `CC1=C(SCCC(=O)OC(C[Se]C2=C(C)C(=O)c3ccccc3C2=O)C(=O)NC(C)(C)C)C(=O)c2ccccc2C1=O` (configuration not stated), the growth was 8.81% (active).
Regarding `C#Cc1ccc(-n2c(/C=C/c3ccc(O)c(OC)c3)nc3ncccc3c2=O)cc1`, the growth was 84.7%.
Take `Cc1[nH]n(C(=O)c2ccncc2)c(=O)c1N=Nc1ccc(S(=O)(=O)Nc2ccncn2)cc1`: the growth is 91.3%.
For `Cc1ccc(NC(=O)c2cc(-c3nc4ccccc4s3)c(=O)n(NS(=O)(=O)c3ccc(Cl)cc3)c2N)cc1` the value was 101%; for `CC(C)CCCCCOC(=O)c1ccccc1SSc1ccccc1C(=O)OCCCCCC(C)C`, 82.2%; for `O=S(=O)(Nc1ccc(Cl)c(F)c1)c1ccc(-c2cnc(C3CC3)o2)cc1`, 0.942% (active).
On to `C=C(C)[C@@H]1CC[C@]2(COC(=O)c3cccnc3)CC[C@]3(C)[C@H](CC[C@@H]4[C@@]5(C)CCCN(C(=O)c6cccnc6)C(C)(C)[C@@H]5CC[C@]43C)[C@@H]12`, for which the growth is 11.6%.
As to `COc1cc(C2CC(C3C(=O)N(C)C(=O)N(C)C3=O)=NN2C=O)cc(OC)c1OC` (configuration not stated), the growth was 104%.
Then `CCO/C=C1\SC(=S)N(c2cccc(O)c2)C1=O`, with 100%; and `c1ccc2[nH]c(-c3ccc(Nc4nc(N5CCCCC5)nc(N5CCOCC5)n4)cc3)nc2c1`, with -22.7% (active); and `CCN(CC)CCCC(C)Nc1ccnc2ccc(Oc3ccccc3)cc12` (configuration not stated), with 72.6%.
With `Nc1c(-c2nc3ccccc3c(=O)[nH]2)nnn1-c1ccc(Cl)cc1`, the growth is 94%.
For `COc1ccc(C2=NN(C(C)=O)C(c3cn(-c4ccccc4)nc3-c3ccc(Cl)cc3)C2)cc1` (configuration not stated) the value was 3.16% (active); for `O=S(=O)(Nc1ccc(Br)cc1)c1ccc(-c2cnc(C3CC3)o2)cc1`, -36% (active); for `COC(=O)/C=C1/SC(=Nc2ccc(C(F)(F)F)cc2)N(CCc2c[nH]c3ccc(O)cc23)C1=O`, -33.1% (active).
For the compound `Cc1ccc(C(=O)Cc2ccccc2)c(O)c1`, the growth was 70.9%.
`COc1ccc(CCNc2nc3c(c(=O)n(Cc4ccc(Br)cc4)c(=O)n3C)n2C)cc1OC`: the growth was 28.6%.
For `COc1cc(C2=NNC(c3ccc(N(C)C)cc3)C2)cc(OC)c1OC` (configuration not stated) the value was -33.6% (active); for `C=C[C@@]1(C)CC(=O)[C@@H](C(C)(C)c2cn(C)c3ccc(Br)cc23)C[C@@H]1O[Si](C)(C)C(C)(C)C`, 106%; for `NC(=O)c1ncn(C2OC(CO)C(O)C2O)n1` (configuration not stated), 83.1%.
Consider `C/C(=N\O)c1ccc(NC(=O)CSc2nnc(-c3cc(-c4ccc(S(N)(=O)=O)cc4)nc4ccccc34)n2-c2ccccc2)cc1`, for which the growth is 24.1%.
For `CCN(CC)CCCC(Nc1c2ccc(Cl)cc2nc2ccc(OC)cc12)c1ccncc1` (configuration not stated) the value was 101%.
For the compound `CN1CCN(c2ccc(-c3ccc4ncc(C#N)c(Nc5ccc(F)c(Cl)c5)c4c3)cn2)CC1`, the growth was 38.1%.
Then `O=C(NNc1ccc(-c2ccccc2)nn1)c1ccc(F)cc1`, with 96.7%.
For `CCCCN(CCCC)CC(O)c1ccc(OCc2ccccc2)c2ccccc12` (configuration not stated) the value was -23.6% (active).

These data come from PubChem BioAssay (NCI).
